Our source for the inhibition values is PubChem BioAssay AID2014 (Sanford-Burnham Center for Chemical Genomics, 2009).

The test concerns the target Polyadenylate-binding protein 1 (Homo sapiens) (UniProt P11940). Nature of the test: blockers of PABP interaction with poly(A) – biochemical, fluorescence polarization, uHTS, primary screen (AID 2014).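 Further: calls also rest on retests at 20 µM and on dose response follow-up.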 The settings on record: PABP-poly(A) RNA binding, stronger effect = higher value. In general terms: Fluorescence polarisation rises when a labelled molecule tumbles more slowly, as on binding a larger partner.

About 3,000 (1%) of roughly 290,000 compounds were called active. How the calls were made is not given here. The list comes from a sample in which actives are over-represented; it also holds similar structures and randomly drawn compounds.

Sequence of Polyadenylate-binding protein 1 (Homo sapiens) (P11940 whole entry, looked up): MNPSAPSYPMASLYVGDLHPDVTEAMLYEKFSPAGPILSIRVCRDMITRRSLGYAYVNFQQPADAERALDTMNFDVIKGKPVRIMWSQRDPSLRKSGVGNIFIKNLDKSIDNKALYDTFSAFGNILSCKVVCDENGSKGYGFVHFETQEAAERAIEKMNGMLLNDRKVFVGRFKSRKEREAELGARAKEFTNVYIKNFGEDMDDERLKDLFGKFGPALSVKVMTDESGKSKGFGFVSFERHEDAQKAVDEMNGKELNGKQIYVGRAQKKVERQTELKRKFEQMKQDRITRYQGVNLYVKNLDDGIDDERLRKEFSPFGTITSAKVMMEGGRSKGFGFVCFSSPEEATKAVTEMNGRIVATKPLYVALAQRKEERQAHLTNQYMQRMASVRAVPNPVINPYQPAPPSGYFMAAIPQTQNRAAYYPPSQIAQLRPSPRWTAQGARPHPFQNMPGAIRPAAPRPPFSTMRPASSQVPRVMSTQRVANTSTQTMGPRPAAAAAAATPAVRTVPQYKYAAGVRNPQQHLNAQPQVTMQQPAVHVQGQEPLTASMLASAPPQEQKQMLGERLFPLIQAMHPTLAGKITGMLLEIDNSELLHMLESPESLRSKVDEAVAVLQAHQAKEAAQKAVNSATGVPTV

With `CCC(=NCCc1ccccc1)c1c(O)n(C2CCCCC2)c(=O)[nH]c1=O`, where the note is “at 35 µM”, the inhibition (as a rule, the drop in the measured response relative to a control, in per cent) was -9.2% (inactive).

With `O=c1[nH]c(=O)n(Cc2ccccc2)c(O)c1/C=N/Nc1c(F)c(F)c(F)c(F)c1F`, the inhibition (at 35 µM) is 71% (active).

Take `COc1ccc(Br)cc1CNCCc1cccc(Cl)c1`: for the setting “at 35 µM”, the inhibition was 3.3% (inactive).

In the case of `CCN1CCN(Cc2cc(OC)c3c(c2)OCO3)CC1`, under “at 35 µM”, the inhibition was 16.4% (inactive).

Take `COc1ccccc1NC(=O)N1C[C@@H]2C[C@@H](C1)c1cccc(=O)n1C2`: for the setting “at 35 µM”, the inhibition was -1.1% (inactive).

Take `Cc1cccc(NC(=O)N2CC3CC(C2)c2cccc(=O)n2C3)c1` (stereo unspecified): the inhibition (at 35 µM) is -0.3% (inactive).

Consider `CCN(CC)CCOC(=O)c1cc2cc(COC)ccc2o1`, for which the inhibition (at 35 µM) is 70.7% (active).

Turning to `CN(C)CCCN=Cc1c(O)n(Cc2ccco2)c(=O)[nH]c1=O`, the inhibition (at 35 µM) was 3% (inactive).

`CC(C)c1ccc(OCC(=O)N2CCCN(C)CC2)cc1`: the inhibition (at 35 µM) was -0.5% (inactive).

As for `O=c1[nH]c(=O)n(CCc2ccccc2)c(O)c1/C=N/N1CCOCC1`, the inhibition (at 35 µM) was -1.6% (inactive).

For the compound `CC1(C)Cc2c(C#N)c(N3CCNCC3)nc(-c3ccco3)c2CS1`, the inhibition is 47.2% (active) (at 35 µM) and 59.2% (confirmation repeats, at 20 µM).

Turning to `O=c1c2ccccc2nc(/C=C/c2ccc(F)cc2)n1-c1ccccc1O`, the inhibition (at 35 µM) is -9.7% (inactive).

Turning to `Cc1c(Oc2cc(NN3CCCCC3)c([N+](=O)[O-])cc2[N+](=O)[O-])cccc1[N+](=O)[O-]`, the inhibition (at 35 µM) was 2.3% (inactive).

Consider `CCN(CC)C(=O)Oc1ccc(NC(=O)N2CCOCC2)cc1`, for which, where the note is “at 35 µM”, the inhibition is 2.1% (inactive).

In the case of `CN(C)C(=O)Oc1ccc2c(c1)O/C(=C\c1ccccc1)C2=O`, the inhibition (at 35 µM) is -6.7% (inactive).

For the compound `COc1ccc2[nH]c3c(c2c1)CCN[C@H]3C`, the inhibition (at 35 µM) is 7.6% (inactive).

Consider `O=C1CC(=O)N(Cc2ccccc2)C(=O)N1CCCCCCN1C(=O)CC(=O)N(Cc2ccccc2)C1=O`, for which the inhibition by setting is: (at 35 µM) 25.8% (active); (confirmation repeats, at 20 µM) 112%.

In the case of `c1ccc(CC2CCCCN2)cc1` (stereo unspecified), under “at 35 µM”, the inhibition is 1.7% (inactive).

As to `C=CCN1C(=O)NC(=O)/C(=C/c2ccc(OCC(=O)Nc3ccc(C)cc3)cc2)C1=O`, under “at 35 µM”, the inhibition was 8.1% (inactive).

In the case of `CN1CCC(OC(=O)c2cccc(F)c2)CC1`, the inhibition (at 35 µM) is -7.8% (inactive).

As for `O=[N+]([O-])c1cnc2ccc3ccccc3c2c1`, the inhibition (at 35 µM) was 3.3% (inactive).

On to `N#CC1=C(N)Oc2c(c(=O)oc3ccccc23)C1c1ccccc1OC(=O)c1cccs1` (stereo unspecified), for which the inhibition (at 35 µM) is -4.4% (inactive).

Consider `Oc1cc2c(cc1CN1CCN(c3ccccc3)CC1)OCO2`, for which the inhibition (at 35 µM) was 2% (inactive).

Turning to `c1ccc(CCNC2CCCCCC2)cc1`, the inhibition (at 35 µM) is 8.2% (inactive).

With `Cn1c(O)c(C=Nc2ccc3c(c2)CCC3)c(=O)n(C)c1=O`, the inhibition (at 35 µM) is -0.7% (inactive).

As to `COc1ccc(CNCCc2ccc3c(c2)OCO3)c(OC)c1OC`, the inhibition (at 35 µM) is 11.3% (inactive).

For the compound `O=C(CN1CCCC1=O)NCCc1ccccc1`, the inhibition (at 35 µM) is -2.9% (inactive).

Regarding `COc1ccc(CN2C(=O)NC(=O)/C(=C\c3ccc(OC)c(OC)c3OC)C2=O)cc1`, the inhibition (at 35 µM) is 66.4% (inactive) and the inhibition (confirmation repeats, at 20 µM) was determined as 6.1%.

For `COc1ccccc1OC(=O)c1ccc(C)c(S(=O)(=O)N2CCOCC2)c1`, the inhibition (at 35 µM) was -7% (inactive).

`O=C1NC(=O)N(c2ccccc2)C(=O)/C1=C/c1ccc([N+](=O)[O-])s1`: the inhibition was 40.1% (inactive) (at 35 µM) and 30.8% (confirmation repeats, at 20 µM).

For `CN(C)CCN(CC1CCCN(Cc2ccccc2F)C1)C(=O)Cc1ccc(F)c(F)c1` (stereo unspecified), the inhibition (at 35 µM) was 0.6% (inactive).

In the case of `O=c1c2ccccc2nc(-c2ccco2)n1-c1ccc(Br)cn1`, for the setting “at 35 µM”, the inhibition is 5.1% (inactive).

For `CN(C)c1ccc(/C=C2\CC3C4CC=C5CC(O)CCC5(C)C4CCC3(C)C2=O)cc1` (stereo unspecified), the inhibition runs as follows: (at 35 µM) 53.3% (active); (confirmation repeats, at 20 µM) 93.6%.

In the case of `Cc1cccc(N2C(=O)NC(=O)/C(=C\c3cnn(-c4ccccc4)c3)C2=O)c1`, the inhibition (at 35 µM) was -12.4% (inactive).

Consider `O=C(N/N=C/c1c(O)n(C2CC2)c(=S)[nH]c1=O)c1ccccc1Cl`, for which, under “at 35 µM”, the inhibition was 31% (inactive).

In the case of `O=C(O)c1ccccc1NC(=O)C1C2CCC(O2)C1C(=O)O` (stereo unspecified), for the setting “at 35 µM”, the inhibition is -8.7% (inactive).

On to `O=C(N/N=C/c1c(O)n(Cc2ccccc2)c(=O)[nH]c1=O)c1ccccc1`, for which the inhibition is 15% (active) (at 35 µM) and 81.4% (confirmation repeats, at 20 µM).

In the case of `CN(C)S(=O)(=O)c1cc(C(=O)N2CCC(C(=O)O)(c3ccccc3)CC2)ccc1Cl`, the inhibition (at 35 µM) is 7.1% (inactive).

In the case of `Cc1cc(/C=C2/C(=O)NC(=O)N(Cc3ccco3)C2=O)c(C)n1-c1ccc(C(=O)O)cc1`, the inhibition (at 35 µM) is 47.1% (inactive) and the inhibition (confirmation repeats, at 20 µM) came out at 23.1%.

With `O=C(Cc1ccc(Cl)cc1)NCCN1CCN(C(=O)Cc2ccc(Cl)cc2)CC1`, the inhibition (at 35 µM) is 3.1% (inactive).

With `O=c1[nH]c(=O)n(CCc2ccc(F)cc2)c(O)c1/C=N/N1CCCCC1`, for the setting “at 35 µM”, the inhibition was -15% (inactive).

Turning to `COc1ccc(N2C(=O)/C(=C/c3ccco3)C(=O)NC2=S)cc1`, the inhibition (at 35 µM) was 38.7% (active) and the inhibition (confirmation repeats, at 20 µM) worked out at 73.3%.

Take `O=C(O)COc1ccccc1/C=C1\C(=O)NC(=O)N(CCC2=CCCCC2)C1=O`: where the note is “at 35 µM”, the inhibition is 53.5% (active).

In the case of `CCN(CC)C(=O)c1ccc(NC(=O)c2sccc2-c2ccccc2)cc1`, the inhibition (at 35 µM) was -2.6% (inactive).

As for `Cc1ccc(C2CN(C)CC2C(=O)c2ccc(F)cc2)cc1` (stereo unspecified), under “at 35 µM”, the inhibition was 3.1% (inactive).

Consider `O=c1c2ccccc2nc(/C=C/c2ccco2)n1-c1ccccc1O`, for which the inhibition is 43.7% (active) (at 35 µM) and 54.4% (confirmation repeats, at 20 µM).

Regarding `CC(C)(C)c1ccc(CN2C(=O)CN=C(c3ccccc3)c3ccccc32)cc1`, where the note is “at 35 µM”, the inhibition is 12.1% (inactive).

In the case of `O=C1NC(=O)N(Cc2ccco2)C(=O)/C1=C\c1cccn1CCOc1ccccc1`, the inhibition (at 35 µM) is 10.9% (inactive).

On to `CC(=NCC1CCCO1)c1c(O)n(-c2ccccc2)c(=O)[nH]c1=O` (stereo unspecified), for which the inhibition (at 35 µM) is -3.4% (inactive).

In the case of `CC(=O)Nc1ccc(C(=O)C(Cc2ccccc2)N(C)C)cc1` (stereo unspecified), the inhibition (at 35 µM) was -3.6% (inactive).

Regarding `COc1ccc(N=Cc2c(O)n(C)c(=O)[nH]c2=O)cc1`, the inhibition (at 35 µM) is -8.6% (inactive).

On to `COc1cccc(C(=O)N2C[C@H]3C[C@@H](C2)c2cccc(=O)n2C3)c1`, for which the inhibition (at 35 µM) is 1.4% (inactive).

As for `CC(=O)c1c(O)n(C2CCCCCC2)c(=O)[nH]c1=O`, the inhibition (at 35 µM) is 75.6% (active).

For `CC(C)n1c(=O)c(C=Nc2ccc(Br)cc2)c(O)n(Cc2ccco2)c1=O`, the inhibition by setting is: (at 35 µM) 6% (active); (confirmation repeats, at 20 µM) 52%.

As for `O=C1NC(=O)N(CCc2ccc(F)cc2)C(=O)/C1=C/C=C/c1ccccc1`, under “at 35 µM”, the inhibition is -13.4% (inactive).

`COc1cccc(N2C(=O)NC(=O)/C(=C\c3ccc([N+](=O)[O-])s3)C2=O)c1`: the inhibition was -6.1% (active) (at 35 µM) and 95.4% (confirmation repeats, at 20 µM).

As to `CCNc1nc2[nH]c(=O)c3c(c2s1)OC(N)=C(C#N)C3c1cccs1` (stereo unspecified), the inhibition (at 35 µM) was 68.5% (active).

In the case of `COc1cccc(OC)c1C(=O)NC(=S)N1C[C@H]2C[C@H](C1)c1cccc(=O)n1C2`, for the setting “at 35 µM”, the inhibition was 13.3% (inactive).

For `O=C(N/N=C/c1c(O)n(C2CC2)c(=S)[nH]c1=O)c1ccccc1`, for the setting “at 35 µM”, the inhibition was 0.6% (inactive).

In the case of `CC1CCC(N(C)C2CCN(C)CC2)CC1` (stereo unspecified), the inhibition (at 35 µM) is 10.9% (inactive).

As to `COc1ccc(CNCCc2c[nH]c3ccccc23)cc1OC`, the inhibition (at 35 µM) was 11.6% (inactive).

For the compound `CCCCC(=O)N/N=C/c1c(O)n(-c2ccccc2)c(=O)[nH]c1=O`, for the setting “at 35 µM”, the inhibition was 5.3% (inactive).

Turning to `O=C(NC(=S)N1C[C@H]2C[C@H](C1)c1cccc(=O)n1C2)c1ccc(F)cc1`, the inhibition (at 35 µM) was 2.2% (inactive).

Consider `COCCNC(=O)CN1C2CCC1CC(O)(c1cccnc1)C2` (stereo unspecified), for which the inhibition (at 35 µM) was 14.6% (inactive).

On to `CCN1C(=O)C(=Cc2c(C)n(CC(=O)NCC3CCCO3)c3ccccc23)C(=O)N(CC)C1=S` (stereo unspecified), for which, under “at 35 µM”, the inhibition was -3.1% (inactive).
